SMILES strings stand for the structures. Active and inactive are the calls of the source. Rule for the calls: active = hit-call score of the fitted dose curve at least 0.9, where 1 is the maximum; inactive = score below 0.9.

Chain of Signal transducer and activator of transcription 3 (Homo sapiens) (P40763 whole entry, looked up): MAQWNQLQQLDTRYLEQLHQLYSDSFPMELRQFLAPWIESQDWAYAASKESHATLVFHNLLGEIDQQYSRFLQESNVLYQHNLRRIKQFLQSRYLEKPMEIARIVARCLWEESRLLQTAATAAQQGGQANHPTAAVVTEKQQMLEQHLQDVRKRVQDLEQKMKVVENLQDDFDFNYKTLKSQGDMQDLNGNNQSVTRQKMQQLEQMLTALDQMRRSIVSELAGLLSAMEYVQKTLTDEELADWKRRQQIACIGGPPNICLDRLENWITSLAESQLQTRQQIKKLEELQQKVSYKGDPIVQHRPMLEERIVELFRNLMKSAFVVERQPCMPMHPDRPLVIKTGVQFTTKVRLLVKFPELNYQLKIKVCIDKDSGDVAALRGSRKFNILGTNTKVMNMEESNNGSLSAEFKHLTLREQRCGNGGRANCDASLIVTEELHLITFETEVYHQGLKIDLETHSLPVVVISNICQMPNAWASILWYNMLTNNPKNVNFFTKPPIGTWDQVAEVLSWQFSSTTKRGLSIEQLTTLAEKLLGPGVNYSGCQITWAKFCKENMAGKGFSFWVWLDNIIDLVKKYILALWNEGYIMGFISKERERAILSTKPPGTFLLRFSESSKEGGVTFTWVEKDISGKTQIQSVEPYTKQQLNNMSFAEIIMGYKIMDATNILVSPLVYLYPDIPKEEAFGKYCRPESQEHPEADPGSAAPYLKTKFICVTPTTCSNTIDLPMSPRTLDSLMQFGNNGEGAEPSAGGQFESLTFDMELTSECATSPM

This experiment concerns the target Signal transducer and activator of transcription 3 (Homo sapiens) (UniProt P40763). Description: ATG_STAT3_CIS: Attagene CIS-FACTORIAL HepG2 Assay for human Signal Transducer and Activator of Transcription 3 (STAT3) (AID 2282963). The conditions noted are these: HepG2, Attagene cis-factorial STAT3 reporter transcription; actives raise or lower the signal. How it is done:
ATG_CIS is a cell-based, multiplexed-readout assay that uses HepG2, a human liver cell line, with measurements taken at 24 hours after chemical dosing in a 24-well plate.ATG_STAT3_CIS is one of 52 assay component(s) measured or calculated from the ATG_CIS assay. It is designed to make measurements of mRNA induction, a form of inducible reporter, as detected with fluorescence intensity signals by Reverse transcription polymerase chain reaction (RT-PCR) and Capillary electrophoresis technology.Data from the assay component ATG_STAT3_CIS was analyzed into 1 assay endpoint. This assay endpoint, ATG_STAT3_CIS, was analyzed with bidirectional fitting relative to DMSO as the negative control and baseline of activity. Using a type of inducible reporter, measures of mRNA for gain or loss-of-signal activity can be used to understand the reporter gene at the transcription factor-level as they relate to the gene STAT3. Furthermore, this assay endpoint can be referred to as a primary readout, because this assay has produced multiple assay endpoints where this one serves a reporter gene function. To generalize the intended target to other relatable targets, this assay endpoint is annotated to the dna binding intended target family, where the subfamily is stat protein.
Human liver HepG2 cells are transiently transfected with multiple reporter transcription units (MRTUs) in 6-well plates using FuGene 6 reagent (Roche; 3 ml FuGene/1 mg DNA). The MRTU constructs are regulated by a cis-regulating element (promoter). […] A major difference between the CIS and TRANS system is that in CIS activities of endogenous TFs are measured, whereas the TRANS assay evaluates changes in activities of exogenous, chimeric NR-Gal4 proteins. […] At the end of 24 hour incubation, total RNA was isolated using TriZol reagent (Invitrogen). The isolated RNA is then reverse-transcribed using oligo(dT) primer and Mo-MLV reverse transcriptase (Invitrogen) with DNAse I (Ambion) treatment for 30 min. The one-tenth of the produced cDNA was amplified by PCR using Taq DNA polymerase (Invitrogen) and two reporter sequence-specific primers. The PCR products were fluorescently labeled by primer extension with 6-arboxyfluorescein (6-FAM) 5'-labeled reporter sequence-specific primer (2 min at 95 C, 20 s at 68 C and 10 min at 72 C) and these products were digested with 5U of HpaI (New England Biolabs) for 2h at 37 C. The fragments were purified using Qiaquick PCR columns (Qiagen), analyzed on an ABI 3130xL genetic analyzer (Applied Biosystems) with peak positions identified by using a set of X-rhodamine (ROX)-labeled MapMarker1000 molecular weight standards (BioVentures). The raw capillary electrophoresis data was processed using Attagraph software (Attagene).
As to `Cc1cc(O)c(C(C)(C)C)cc1C(C)(C)C`, the result was inactive.

In the case of `FC(F)(F)C(F)(F)C(F)(F)C(F)(F)C(F)(F)C(F)(F)C(F)(F)CCI`, the result was inactive.

Consider `NCC(F)(F)C(F)(F)C(F)(F)C(F)(F)C(F)(F)C(F)(F)C(F)(F)C(F)(F)F`, for which the call was inactive.

Take `CC(C)(C)c1cc(CCC(=O)OCC(COC(=O)CCc2cc(C(C)(C)C)c(O)c(C(C)(C)C)c2)(COC(=O)CCc2cc(C(C)(C)C)c(O)c(C(C)(C)C)c2)COC(=O)CCc2cc(C(C)(C)C)c(O)c(C(C)(C)C)c2)cc(C(C)(C)C)c1O`: the molecule was called inactive.

For the molecule `NC(=O)C(F)(F)C(F)(F)C(F)(F)C(F)(F)C(F)(F)C(F)(F)C(F)(F)F`, the outcome was inactive.

Take `CC(C)CCCC(C)CCO` (stereo not given): the outcome was inactive.

Regarding `CN1CN(C)CN(C)C1`, the molecule was classed as inactive.

For `NS(=O)(=O)C(F)(F)C(F)(F)C(F)(F)C(F)(F)C(F)(F)C(F)(F)F`, the molecule was called inactive.

As for `OCC(F)(F)C(F)(F)C(F)(F)C(F)(F)C(F)(F)C(F)(F)C(F)(F)C(F)(F)CO`, the molecule was classed as inactive.

On to `C[C@]12CC[C@H]3C(=CCc4cc(O)ccc43)[C@@H]1CCC2=O`, for which the molecule was classed as inactive.

Take `c1ccc(C[P+](c2ccccc2)(c2ccccc2)c2ccccc2)cc1`: the molecule was classed as inactive.

For `C=C(C)C(=O)OCC(F)(F)C(F)(F)C(F)(F)C(F)F`, the call was inactive.

Regarding `OCC(F)(F)C(F)(F)C(F)(F)CO`, the outcome was inactive.

Turning to `C=CCOC(=O)CC(C)C`, the call was inactive.

For `CCCCCCCCCc1ccc(OCCO)cc1`, the AC50 (usually the concentration giving half of the maximal activity seen) is 19.5 µM (active).

For `CCc1cc(Cc2cc(CC)c(N)c(CC)c2)cc(CC)c1N`, the call was inactive.

In the case of `CC(=O)CCC(C)C`, the outcome was inactive.

On to `CCOC(OCC)OCC`, for which the result was inactive.

For the molecule `OCC(F)(F)C(F)(F)C(F)(F)C(F)(F)C(F)(F)C(F)(F)CO`, the molecule was called inactive.

On to `O=S(=O)(O)CCC(F)(F)C(F)(F)C(F)(F)C(F)(F)F`, for which the call was inactive.

For `CC(=O)C=O`, the molecule was called inactive.

Take `Cc1ccc(S(=O)(=O)C(I)I)cc1`: the AC50 is 7.8 µM (active).

For the molecule `CCc1ccc(C)nc1`, the outcome was inactive.

Consider `COC(=O)c1ccc(C=O)cc1`, for which the molecule was classed as inactive.

As to `CC(C)OC(=O)COc1ccc(Cl)cc1Cl`, the molecule was classed as inactive.

For the molecule `CCCCCCCC/C=C\CCCCCCCC(=O)OCC(O)CO` (stereo not given), the result was inactive.

Consider `CCCCCCCCCCCCCC[P+](CCCC)(CCCC)CCCC`, for which the molecule was called inactive.

Turning to `CCN(CC)c1ccc(N=Nc2ccccc2)cc1`, the AC50 is 27.6 µM (active).

As for `CCCCCC/C=C/CCCCCCCC(=O)O`, the molecule was classed as inactive.

Regarding `O=C=Nc1cccc2c(N=C=O)cccc12`, the result was inactive.

`O=C(Cl)C(F)(F)C(F)(F)C(F)(F)C(F)(F)C(F)(F)C(F)(F)C(F)(F)F`: the result was inactive.

With `CC(C)(C)c1cc(CCC(=O)NCCCCCCNC(=O)CCc2cc(C(C)(C)C)c(O)c(C(C)(C)C)c2)cc(C(C)(C)C)c1O`, the call was inactive.

On to `CCCCOC(=O)[C@H](C)O`, for which the result was inactive.

As for `CO[Si](CCCOCC1CO1)(OC)OC` (stereo not given), the molecule was classed as inactive.

With `CCOCN(C(=O)CS(=O)(=O)O)c1c(C)cccc1CC`, the outcome was inactive.

For `CCC(C)CO` (stereo not given), the call was inactive.

As to `CSc1ccc(O)cc1C`, the call was inactive.

In the case of `Nc1cccnc1N`, the outcome was inactive.

For the molecule `CCN=C1C=CC(=C(c2ccc(N(CC)CC)cc2)c2ccc(N(CC)CC)cc2)c2ccccc21`, the result was inactive.

In the case of `Cc1ccc2c(c1)OCC(=O)CO2`, the outcome was inactive.
